Experimental data from PubChem BioAssay (EPA / NIEHS).
Results filed as inconclusive are left out. Activity calls are given as the source filed them. How the source made its calls, unless noted: active means hit-call score of the fitted dose curve at least 0.9, where 1 is the maximum; inactive means score below 0.9.

Tests used:
[1] = target: Nuclear respiratory factor 1 (Homo sapiens) (UniProt Q16656); experiment: ATG_NRF1_CIS: Attagene CIS-FACTORIAL HepG2 Assay for human Nuclear Respiratory Factor 1 (NRF1) Orphan Gene (AID 2282987); settings: HepG2 NRF1 cis-element reporter, Attagene multiplex; actives raise or lower the signal
How it was run: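 HepG2 cells transiently transfected with multiple cis-regulated reporter units, exposed 24 h. Reporter mRNAs measured by RT-PCR, fluorescent labelling, HpaI digestion and capillary electrophoresis; bidirectional fitting against DMSO.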

[2] = ATG_NFI_CIS: Attagene CIS-FACTORIAL HepG2 Assay for human Nuclear Factor I (NFI) (AID 2282989); settings: HepG2 cis-regulatory reporter, NFI response element transcription; actives raise or lower the signal
How it was run: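 Read-out: reporter mRNA via RT-PCR plus capillary electrophoresis with fluorescence detection. Transiently transfected HepG2 (endogenous TF activity on cis promoters), 24 h compound exposure; gain or loss of signal fitted against DMSO.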

[3] = target: Myc proto-oncogene protein (Homo sapiens) (UniProt P01106); experiment: ATG_Myc_CIS: Attagene CIS-FACTORIAL HepG2 Assay for human Myelocytomatosis (Myc) Proto-Oncogene Transcription Factor (AID 2282990); settings: HepG2, Attagene cis-reporter transcription factor activity; actives raise or lower the signal
How it was run: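 Cells of the HepG2 human liver line bear multiple cis-driven reporter transcription units. Reporter mRNA after 24 h exposure is reverse-transcribed, amplified, labelled and resolved by capillary electrophoresis, with gain- or loss-of-signal fitting relative to DMSO.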

[4] = ATG_NF_kB_CIS: Attagene CIS-FACTORIAL HepG2 Assay for human Nuclear Factor Kappa B (NF-kB) (AID 2282991); settings: HepG2 Attagene cis-factorial NF-kB reporter mRNA; actives raise or lower the signal
How it was run: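 HepG2 cells transfected with cis-promoter-driven reporter units, so endogenous transcription factor activity is measured. Reporter mRNA quantified 24 h after dosing by RT-PCR and capillary electrophoresis, with bidirectional fitting against DMSO.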

[5] = ATG_NRF2_ARE_CIS: Attagene CIS-FACTORIAL HepG2 Assay for human Nuclear Factor Erythroid 2 Related Factor 2 (NFR2) response to Antioxidant Response Elements (ARE) (AID 2282992); settings: HepG2 Attagene ARE/NRF2 reporter, transcription factor activity; actives raise or lower the signal;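 on AC50: reporter mRNA level measured by RT-PCR and capillary electrophoresis fluorescence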
How it was run: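 Readout: reporter mRNA quantified by RT-PCR plus FAM-labelled primer extension, HpaI digestion and capillary electrophoresis, 24 h after dosing transfected HepG2 cells. Gain or loss of signal is fitted bidirectionally against DMSO baseline.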

[6] = target: Cellular tumor antigen p53 (Homo sapiens) (UniProt P04637); experiment: ATG_p53_CIS: Attagene CIS-FACTORIAL HepG2 Assay for human p53 Transcription Factor (AID 2282994); settings: HepG2 p53 cis-element reporter, Attagene mRNA; actives raise or lower the signal
How it was run: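 Read-out: reporter mRNA by RT-PCR plus capillary electrophoresis with fluorescence detection. Human HepG2 liver cells carried transfected multi-reporter cis-element constructs, dosed 24 h. Gain or loss of signal fitted bidirectionally against DMSO control.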

[7] = BSK_3C_TissueFactor: BioMAP Diversity Plus: 3C Assay for Tissue Factor Biomarker Activity (AID 2282997); settings: BioMAP 3C HUVEC, tissue factor biomarker readout; actives raise or lower the signal
How it was run: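 In this endothelial system, HUVEC are treated for 24 h and Tissue Factor is assessed by ELISA, normalised to DMSO.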

[8] = BSK_3C_VCAM1: BioMAP Diversity Plus: 3C Assay for Vascular cell adhesion molecule 1 (VCAM1) Biomarker Activity (AID 2282999); settings: BioMAP 3C HUVEC, VCAM1 ELISA, cytokine-stimulated; actives raise or lower the signal
How it was run: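 Activity fitted in both directions relative to DMSO, with ELISA measurement of the surface marker on primary HUVEC (3C) at 24 h post-treatment; parallel SRB staining (0.1% SRB, TCA-fixed, 560 nm) flagged overt cytotoxicity.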

[9] = BSK_4H_Eotaxin3: BioMAP Diversity Plus: 4H Assay for Eotaxin 3 Biomarker Activity (AID 2283000); settings: primary human endothelial cells (HUVEC); actives raise or lower the signal
How it was run: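 ELISA quantitation of CCL26 (Eotaxin-3) protein from chemically dosed human vascular endothelial cells at 24 h; increases and decreases both scored relative to DMSO-treated baseline.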

[10] = target: human Peroxisome Proliferator-activated Receptor alpha (PPARa), PPARA (gene 5465) (UniProt Q07869); experiment: ATG_PPARa_TRANS: Attagene TRANS-FACTORIAL HepG2 Assay for human Peroxisome Proliferator-activated Receptor alpha (PPARa) (AID 2283001; active means hit-call score of the fitted dose curve at least 0.9, where 1 is the maximum)
How it was run: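 Transfected HepG2 cells treated with test chemical for 24 h. RNA isolated, reverse-transcribed with oligo(dT), PCR-amplified, FAM-labelled and HpaI-digested. Fragments sized by capillary electrophoresis; gain-of-signal fit relative to DMSO.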

[11] = read-out: Intercellular Adhesion Molecule 1 (ICAM1), ICAM1 (gene 3383); experiment: BSK_3C_ICAM1: BioMAP Diversity Plus: 3C Assay for Intercellular Adhesion Molecule 1 (ICAM1) Biomarker Activity (AID 2283003); settings: primary human endothelial cells (HUVEC); actives raise or lower the signal
How it was run: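 ELISA read-out of ICAM-1; HUVEC (primary human), 3C system, 24 h post-dosing; bidirectional fit vs DMSO baseline.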

[12] = target: Peroxisome proliferator-activated receptor gamma (Homo sapiens) (UniProt P37231); experiment: ATG_PPARg_TRANS: Attagene TRANS-FACTORIAL HepG2 Assay for human Peroxisome Proliferator-activated Receptor-gamma (PPARg) (AID 2283007; active means hit-call score of the fitted dose curve at least 0.9, where 1 is the maximum)
How it was run: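 HepG2 cells are transiently transfected with GAL4-UAS reporter units driven by chimeric NR-Gal4 fusions and dosed for 24 h. Reporter mRNA is quantified by RT-PCR, 6-FAM labelling, HpaI digestion and capillary electrophoresis. Induction is scored against DMSO.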

[13] = target: Nuclear receptor subfamily 1 group I member 2 (Homo sapiens) (UniProt O75469); experiment: ATG_PXR_TRANS: Attagene TRANS-FACTORIAL HepG2 Assay for human Pregnane X Receptor (PXR) (AID 2283008; active means hit-call score of the fitted dose curve at least 0.9, where 1 is the maximum)
How it was run: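 Trans-factorial format: exogenous NR-Gal4 fusion activity, not endogenous factor, in transfected human HepG2 liver cells. After 24 h dosing, RNA isolated, reverse-transcribed, amplified and resolved by capillary electrophoresis; induction scored versus DMSO.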

[14] = target: human Retinoic Acid Receptor beta (RARb), RARB (gene 5915) (UniProt P10826); experiment: ATG_RARb_TRANS: Attagene TRANS-FACTORIAL HepG2 Assay for human Retinoic Acid Receptor beta (AID 2283004; active means hit-call score of the fitted dose curve at least 0.9, where 1 is the maximum)
How it was run: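 Fluorescent capillary-electrophoresis detection of GAL4-UAS reporter mRNA defines the endpoint, with induction over DMSO-treated wells scored as activity. Transiently transfected human hepatoma HepG2 cells expressing exogenous NR–Gal4 proteins are exposed to test chemicals for 24 h.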

[15] = ATG_Oct_MLP_CIS: Attagene CIS-FACTORIAL HepG2 Assay for human Octamer-Binding Transcription Factor (Oct) (AID 2282993); settings: HepG2 Attagene cis-factorial Oct reporter, mRNA; actives raise or lower the signal
How it was run: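 Read-out: reporter mRNA via RT-PCR plus capillary electrophoresis of 6-FAM-labelled fragments. Transiently transfected HepG2, 24 h exposure, endogenous TF activity on cis elements. Gain or loss of signal fitted relative to DMSO.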

[16] = target: human Peroxisome Proliferator-activated Receptor delta (PPARd), PPARD (gene 5467) (UniProt Q03181); experiment: ATG_PPARd_TRANS: Attagene TRANS-FACTORIAL HepG2 Assay for human Peroxisome Proliferator-activated Receptor delta (PPARd) (AID 2283002; active means hit-call score of the fitted dose curve at least 0.9, where 1 is the maximum)
How it was run: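 Cell-based TRANS reporter: HepG2, transient MRTU transfection, 24 h exposure. Readout = reporter mRNA (RT-PCR/CE, 6-FAM). Gain-of-signal fit vs DMSO control.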

[17] = BSK_3C_Proliferation: Cell Proliferation Assessment in the BioMAP Diversity Plus: 3C Assay (AID 2283006); settings: primary human endothelial cells (HUVEC);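 on AC50: potency may reflect either rise or fall in cell number versus DMSO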
How it was run: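 HUVEC, sub-confluent; 48 h chemical exposure; 10% TCA fix, 0.1% SRB stain, A560 total protein. Gain or loss of signal fitted both directions vs DMSO control.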

[18] = BSK_3C_uPAR: BioMAP Diversity Plus: 3C Assay for Urokinase-type plasminogen activator receptor (uPAR) Biomarker Activity (AID 2282998); settings: BioMAP 3C HUVEC, uPAR biomarker ELISA; actives raise or lower the signal
How it was run: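 HUVEC primary cells; 24 h post-dose; uPAR by ELISA; gain or loss of signal fitted bidirectionally vs DMSO baseline.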

[19] = target: Retinoic acid receptor alpha (Homo sapiens) (UniProt P10276); experiment: ATG_RARa_TRANS: Attagene TRANS-FACTORIAL HepG2 Assay for human Retinoic Acid Receptor alpha (RARa) (AID 2283005; active means hit-call score of the fitted dose curve at least 0.9, where 1 is the maximum)
How it was run: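 Reporter transcripts, measured by RT-PCR with fluorescent labeling and capillary electrophoresis after 24 h dosing, reflect activity of an exogenous human RARa–GAL4 fusion in transiently transfected HepG2. Fitted for increase relative to DMSO.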

[20] = target: human RAR-related Orphan Receptor beta (RORb), RORB (gene 6096) (UniProt Q92753); experiment: ATG_RORb_TRANS: Attagene TRANS-FACTORIAL HepG2 Assay for human RAR-related Orphan Receptor beta (RORb) (AID 2283010; active means hit-call score of the fitted dose curve at least 0.9, where 1 is the maximum)
How it was run: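 HepG2, transient MRTU transfection (GAL4-UAS reporters, exogenous NR-Gal4 chimeras); 24 h compound exposure; total RNA → RT-PCR → 6-FAM primer extension → HpaI digest → CE fluorescence. Positive direction vs DMSO baseline.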

Measured: AC50

Retinoic acid receptor alpha (Homo sapiens), sequence (P10276 whole entry, looked up, the tested form may be a part): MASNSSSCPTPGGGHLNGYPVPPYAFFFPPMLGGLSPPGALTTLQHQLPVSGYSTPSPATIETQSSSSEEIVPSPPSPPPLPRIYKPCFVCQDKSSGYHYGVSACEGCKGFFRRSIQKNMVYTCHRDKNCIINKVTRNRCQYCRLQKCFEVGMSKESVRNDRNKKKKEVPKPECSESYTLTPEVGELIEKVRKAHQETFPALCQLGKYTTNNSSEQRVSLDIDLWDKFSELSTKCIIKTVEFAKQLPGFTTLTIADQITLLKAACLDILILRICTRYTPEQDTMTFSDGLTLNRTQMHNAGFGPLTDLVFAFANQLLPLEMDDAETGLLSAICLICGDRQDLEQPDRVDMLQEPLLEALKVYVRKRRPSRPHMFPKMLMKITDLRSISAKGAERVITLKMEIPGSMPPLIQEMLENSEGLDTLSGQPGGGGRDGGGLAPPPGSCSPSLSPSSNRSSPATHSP
Nuclear respiratory factor 1 (Homo sapiens), sequence (Q16656 whole entry, looked up): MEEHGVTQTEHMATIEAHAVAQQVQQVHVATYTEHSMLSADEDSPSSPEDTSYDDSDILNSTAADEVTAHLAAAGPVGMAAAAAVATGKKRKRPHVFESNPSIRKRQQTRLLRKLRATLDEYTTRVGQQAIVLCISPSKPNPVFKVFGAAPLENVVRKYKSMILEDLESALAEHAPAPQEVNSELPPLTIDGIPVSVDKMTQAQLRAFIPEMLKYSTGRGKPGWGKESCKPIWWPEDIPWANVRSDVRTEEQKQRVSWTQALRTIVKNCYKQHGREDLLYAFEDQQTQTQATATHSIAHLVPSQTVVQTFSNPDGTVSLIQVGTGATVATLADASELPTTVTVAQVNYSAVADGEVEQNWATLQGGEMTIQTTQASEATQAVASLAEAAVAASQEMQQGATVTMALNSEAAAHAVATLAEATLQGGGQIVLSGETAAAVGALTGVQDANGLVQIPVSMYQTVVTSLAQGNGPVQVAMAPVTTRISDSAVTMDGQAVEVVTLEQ
Peroxisome proliferator-activated receptor gamma (Homo sapiens), sequence (P37231 whole entry, looked up, the tested form may be a part): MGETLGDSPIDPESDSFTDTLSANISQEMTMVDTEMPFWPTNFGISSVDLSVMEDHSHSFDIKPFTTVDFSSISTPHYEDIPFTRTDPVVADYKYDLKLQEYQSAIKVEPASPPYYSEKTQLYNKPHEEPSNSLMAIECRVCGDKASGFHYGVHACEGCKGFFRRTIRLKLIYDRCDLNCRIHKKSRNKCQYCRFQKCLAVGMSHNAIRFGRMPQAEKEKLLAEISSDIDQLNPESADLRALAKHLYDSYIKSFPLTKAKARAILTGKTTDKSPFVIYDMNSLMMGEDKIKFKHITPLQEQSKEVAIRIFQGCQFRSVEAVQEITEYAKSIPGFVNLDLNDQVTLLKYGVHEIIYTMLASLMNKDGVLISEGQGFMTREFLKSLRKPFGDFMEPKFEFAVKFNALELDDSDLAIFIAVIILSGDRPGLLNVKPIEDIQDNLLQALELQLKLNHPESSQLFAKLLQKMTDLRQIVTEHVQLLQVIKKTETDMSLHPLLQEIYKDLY
human RAR-related Orphan Receptor beta (RORb), RORB (gene 6096), sequence (Q92753 whole entry, looked up, the tested form may be a part): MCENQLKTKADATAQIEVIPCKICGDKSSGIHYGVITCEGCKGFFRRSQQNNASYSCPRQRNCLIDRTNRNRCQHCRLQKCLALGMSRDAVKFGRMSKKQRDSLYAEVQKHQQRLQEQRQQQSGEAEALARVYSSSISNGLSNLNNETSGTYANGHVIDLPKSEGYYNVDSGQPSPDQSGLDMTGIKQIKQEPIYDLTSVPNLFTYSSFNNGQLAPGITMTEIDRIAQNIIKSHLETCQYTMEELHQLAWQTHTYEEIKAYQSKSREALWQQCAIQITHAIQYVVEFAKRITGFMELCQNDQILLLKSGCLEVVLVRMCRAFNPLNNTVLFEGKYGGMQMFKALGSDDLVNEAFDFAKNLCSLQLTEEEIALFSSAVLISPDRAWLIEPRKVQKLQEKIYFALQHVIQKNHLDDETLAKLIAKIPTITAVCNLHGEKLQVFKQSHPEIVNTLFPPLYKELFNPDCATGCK
human Peroxisome Proliferator-activated Receptor alpha (PPARa), PPARA (gene 5465), sequence (Q07869 whole entry, looked up, the tested form may be a part): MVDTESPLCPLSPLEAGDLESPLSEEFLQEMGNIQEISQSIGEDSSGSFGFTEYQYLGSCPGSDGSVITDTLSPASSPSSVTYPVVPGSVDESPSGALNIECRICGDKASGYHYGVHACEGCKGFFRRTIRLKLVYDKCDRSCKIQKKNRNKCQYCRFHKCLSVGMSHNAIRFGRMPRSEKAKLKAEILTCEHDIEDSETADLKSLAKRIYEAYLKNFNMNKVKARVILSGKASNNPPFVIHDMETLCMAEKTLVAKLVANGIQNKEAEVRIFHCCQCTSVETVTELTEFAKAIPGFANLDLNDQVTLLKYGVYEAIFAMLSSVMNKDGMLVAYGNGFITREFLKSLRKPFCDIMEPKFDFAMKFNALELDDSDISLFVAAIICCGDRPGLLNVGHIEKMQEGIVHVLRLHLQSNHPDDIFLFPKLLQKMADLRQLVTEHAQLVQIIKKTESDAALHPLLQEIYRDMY
Myc proto-oncogene protein (Homo sapiens), sequence (P01106 whole entry, looked up): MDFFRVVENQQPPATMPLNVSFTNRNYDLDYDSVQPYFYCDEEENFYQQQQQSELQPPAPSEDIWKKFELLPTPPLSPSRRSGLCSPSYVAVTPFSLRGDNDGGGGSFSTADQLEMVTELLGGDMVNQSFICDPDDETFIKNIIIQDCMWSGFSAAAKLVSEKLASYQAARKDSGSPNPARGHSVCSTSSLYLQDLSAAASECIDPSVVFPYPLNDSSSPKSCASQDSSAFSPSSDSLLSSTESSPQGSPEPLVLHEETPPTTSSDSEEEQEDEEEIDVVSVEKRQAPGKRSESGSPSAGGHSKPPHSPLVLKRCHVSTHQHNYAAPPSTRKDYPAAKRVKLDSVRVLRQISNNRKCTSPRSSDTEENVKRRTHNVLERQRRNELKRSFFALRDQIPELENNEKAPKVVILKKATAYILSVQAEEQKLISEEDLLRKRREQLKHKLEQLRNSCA
Cellular tumor antigen p53 (Homo sapiens), sequence (P04637 whole entry, looked up): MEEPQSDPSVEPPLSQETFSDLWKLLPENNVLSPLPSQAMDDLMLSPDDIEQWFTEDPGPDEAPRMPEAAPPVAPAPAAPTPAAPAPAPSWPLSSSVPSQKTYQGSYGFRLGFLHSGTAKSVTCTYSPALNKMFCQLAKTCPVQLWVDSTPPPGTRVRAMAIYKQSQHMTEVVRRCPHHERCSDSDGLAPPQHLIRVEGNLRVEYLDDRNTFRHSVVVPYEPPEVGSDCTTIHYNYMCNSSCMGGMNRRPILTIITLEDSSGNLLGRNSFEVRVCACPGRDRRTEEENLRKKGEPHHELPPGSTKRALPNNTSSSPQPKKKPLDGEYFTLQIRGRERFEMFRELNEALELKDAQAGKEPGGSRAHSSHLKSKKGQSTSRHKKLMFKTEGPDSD
human Retinoic Acid Receptor beta (RARb), RARB (gene 5915), sequence (P10826 whole entry, looked up, the tested form may be a part): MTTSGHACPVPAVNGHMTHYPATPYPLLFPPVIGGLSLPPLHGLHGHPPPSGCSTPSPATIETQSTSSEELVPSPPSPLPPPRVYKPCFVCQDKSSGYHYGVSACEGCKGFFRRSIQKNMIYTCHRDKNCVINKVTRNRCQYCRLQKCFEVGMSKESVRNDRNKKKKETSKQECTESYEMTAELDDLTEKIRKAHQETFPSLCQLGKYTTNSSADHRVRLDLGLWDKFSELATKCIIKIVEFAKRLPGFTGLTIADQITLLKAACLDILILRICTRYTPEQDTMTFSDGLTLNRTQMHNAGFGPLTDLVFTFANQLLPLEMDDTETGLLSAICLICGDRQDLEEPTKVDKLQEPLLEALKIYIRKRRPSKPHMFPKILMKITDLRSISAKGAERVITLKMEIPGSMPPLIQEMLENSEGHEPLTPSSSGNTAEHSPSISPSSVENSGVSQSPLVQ
human Peroxisome Proliferator-activated Receptor delta (PPARd), PPARD (gene 5467), sequence (Q03181 whole entry, looked up): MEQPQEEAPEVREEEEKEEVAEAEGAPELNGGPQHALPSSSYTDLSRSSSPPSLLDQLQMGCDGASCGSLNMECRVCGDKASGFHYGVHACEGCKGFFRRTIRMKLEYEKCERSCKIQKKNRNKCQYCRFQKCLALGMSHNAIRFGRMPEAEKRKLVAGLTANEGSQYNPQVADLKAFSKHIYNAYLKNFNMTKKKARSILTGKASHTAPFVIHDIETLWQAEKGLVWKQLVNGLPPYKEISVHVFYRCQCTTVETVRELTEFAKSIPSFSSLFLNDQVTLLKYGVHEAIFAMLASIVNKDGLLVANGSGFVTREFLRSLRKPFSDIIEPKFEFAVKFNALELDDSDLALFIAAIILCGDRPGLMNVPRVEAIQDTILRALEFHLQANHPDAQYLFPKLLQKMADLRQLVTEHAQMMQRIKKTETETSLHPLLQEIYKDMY
Nuclear receptor subfamily 1 group I member 2 (Homo sapiens), sequence (O75469 whole entry, looked up, the tested form may be a part): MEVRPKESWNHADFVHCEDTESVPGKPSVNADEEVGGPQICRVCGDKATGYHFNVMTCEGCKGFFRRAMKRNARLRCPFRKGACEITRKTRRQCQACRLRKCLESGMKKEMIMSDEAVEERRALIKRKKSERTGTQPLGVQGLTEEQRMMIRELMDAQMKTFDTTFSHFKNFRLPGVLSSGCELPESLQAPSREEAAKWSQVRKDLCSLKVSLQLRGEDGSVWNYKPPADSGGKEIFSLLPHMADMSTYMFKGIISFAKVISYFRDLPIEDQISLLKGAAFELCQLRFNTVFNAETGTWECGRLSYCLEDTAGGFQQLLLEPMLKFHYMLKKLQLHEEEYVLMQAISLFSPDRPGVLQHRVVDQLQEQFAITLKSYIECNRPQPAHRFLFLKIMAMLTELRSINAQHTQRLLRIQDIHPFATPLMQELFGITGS

C=CCc1ccc2c(c1)OCO2
not listed: [14] | [15] | [16] | [17] | [18] | [19] | [20]
inactive: all other assays above

Nc1ccc(Cc2ccc(N)cc2)cc1
not listed: [13] | [15] | [16] | [17] | [18] | [19] | [20]
inactive: all other assays above

Nc1ccc([N+](=O)[O-])cc1
not listed: [6] | [12] | [14] | [16] | [17] | [18] | [19] | [20]
inactive: all other assays above

Clc1ccc(C(c2ccc(Cl)cc2)C(Cl)(Cl)Cl)cc1
active: [2] 42.1 µM | [5] 36.4 µM | [7] 27.7 µM | [8] 27.5 µM | [9] 30.1 µM | [11] 34.7 µM | [17] 20.1 µM
inactive: [1] | [3] | [4] | [6] | [16] | [12]

CC(O)CCO (stereo not given)
active: [13] 24.1 µM
not listed: [6] | [10] | [12] | [15] | [17] | [20]
inactive: all other assays above

Cc1ccc(N)c(N)c1
active: [5] 8.84 µM | [8] 5.57 µM | [17] 2.11 µM
not listed: [12] | [14] | [15] | [16] | [18] | [19]
inactive: all other assays above

CCCSC(=O)N(CCC)CCC
inactive: [1] | [2] | [3] | [4] | [5] | [7] | [9] | [16] | [11] | [13]

ClC1=C(Cl)[C@]2(Cl)[C@H]3[C@H]([C@@H]4C=C[C@H]3C4)[C@@]1(Cl)C2(Cl)Cl
active: [5] 50.5 µM | [7] 28.5 µM | [9] 34.1 µM | [11] 35 µM | [17] 12.2 µM | [13] 9.08 µM
inactive: [1] | [2] | [3] | [10] | [16] | [12] | [20]

OCCOCCO
inactive: [1] | [2] | [3] | [5] | [7] | [8] | [9] | [16] | [11] | [14] | [17]

Cc1ccc(N=C=O)cc1N=C=O
inactive: [1] | [2] | [3] | [4] | [5] | [7] | [9] | [11] | [14] | [19]

CN(C)c1ccccc1
not listed: [4] | [6] | [8] | [12] | [13] | [14] | [16] | [19]
inactive: all other assays above

C[N+](C)(C)CC1CO1 (stereo not given)
not listed: [4] | [10] | [12] | [13] | [14] | [16] | [19]
inactive: all other assays above

CC(C)(C)OOC(C)(C)CCC(C)(C)OOC(C)(C)C
active: [5] 75.2 µM | [14] 24.7 µM
inactive: [1] | [2] | [3] | [15] | [7] | [18] | [9] | [11] | [13]

Oc1ccc2ccc3cccc4ccc1c2c34
active: [7] 32.6 µM | [8] 35.4 µM | [9] 28.6 µM | [11] 31.8 µM | [13] 33.4 µM
inactive: [1] | [2] | [3] | [4] | [5] | [16] | [14]

COC(=O)Nc1nc2ccccc2[nH]1
active: [5] 21.4 µM | [18] 10.9 µM | [9] 20 µM
not listed: [4] | [14] | [15] | [17]
inactive: all other assays above

OCCCl
not listed: [4] | [6] | [8] | [12] | [14]
inactive: all other assays above

O=C(O)C1C2CCC(O2)C1C(=O)O (stereo not given)
inactive: [1] | [2] | [3] | [7] | [9] | [10] | [16] | [11] | [19] | [13]
active: [5] 34.7 µM | [15] 75.4 µM

CCOc1cccc(C2(N3CCN(c4ccccc4)CC3)CCC(C)CC2)c1 (stereo not given)
not listed: [4] | [8] | [13] | [17] | [18] | [19] | [20]
inactive: all other assays above

O=P(OCCCl)(OCCCl)OCCCl
not listed: [4] | [6] | [8] | [10] | [15] | [16] | [20]
inactive: all other assays above
